Data as given in the OligoGym collection.

Target: BST2
Assay: pooled miR-30 sensor sort-seq; sequence = guide strand
Settings: shRNA
Further: reference of the scale not given here.

| Sequence | sensor-assay potency score (higher = more potent) |
| --- | --- |
| TAGTACTTCTTGTCCGCGATTC | -1.14 |
| TCAGTCGCTCCACCTCTGCAGA | -1.23 |
| TACAGCGCTTATCCCCGTCTTC | -1.34 |
| TCTCACGCTTAAGACCTGGTTT | -0.474 |
| ATTCTCACGCTTAAGACCTGGT | -0.0201 |
| TTCTTGTCCGCGATTCTCACGC | -0.275 |
| TTTGTCCTTGGGCCTTCTCTGC | -1.64 |
| TAATGTAGTGATCTCTCCCTCA | 0.239 |
| TGAAGCTTATGGTTTAATGTAG | -0.303 |

Target: BTAF1
Assay: as above
Settings: shRNA

| Sequence | sensor-assay potency score (higher = more potent) |
| --- | --- |
| TAGAGTGTAATTATACCTCTGT | 0.377 |
| TAATACTATTTGTTGAAGCTGT | 0.361 |
| TACAGCAACAAAGTGCTCCTAA | 0.633 |
| TAGAACTTTCGGAAGTAGGTTC | -0.237 |
| TTTACTGCTTTTGACAACTTTG | -1.03 |
| TTTTGATCTTGCATATTCCTGG | -0.211 |
| TAGCTTCAACAGCTTGTCCTGC | -0.281 |
| TAAAGTATTAATTACATCCTGA | -0.104 |
| TAACCAGTTCACACCATCCTGC | -0.839 |
| TTACTCAACAGTTCCATCCAAA | -0.305 |
| TTGATCTTGCATATTCCTGGGC | 0.499 |
| TAAGAGTACAATAATAGTCTTG | -0.191 |
